Each structure is given as a SMILES string. Out of some 87,000 compounds screened, about 540 (0.62%) were called active. No rule for the calls is given here. The entries come from a sample that favours actives as a whole. Results with a measured potency or affinity are listed apart.

The nature of this assay: inhibitors of MT1-MMP promoter transcription, cell-based, luciferase reporter, luminescence (AID 618).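 Also: actives suppress MT1-MMP promoter-driven transcription so potencies describe inhibitors.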 The note with it: MT1-MMP promoter luciferase reporter cells. In general terms: A reporter such as luciferase makes a cellular process visible.
For `COc1ccc(-c2cc(=O)c3ccccc3s2)cc1`, the result was inactive. On to `CC(=O)Nc1c(O)nc(SCC(=O)Nc2sc3c(c2C#N)CCCCCC3)[nH]c1=O`, for which the outcome was inactive. Regarding `O=c1c2c(nc3cc(-c4ccccc4)[nH]n13)CCC2`, the outcome was inactive. Regarding `Cc1noc(C)c1CSc1nc2[nH]ncc2c(=O)n1-c1ccccc1`, the result was active. For `Cn1c(=O)c2c(nc(NCCc3ccccc3)n2Cc2ccc(F)cc2)n(C)c1=O`, the outcome was inactive. Under `CCc1ccc(-c2cn3nc(C)c(C)nc3n2)cc1` stands “active”; under `Cc1ccc2c(c1)-c1ccccc1S(=O)(=O)N2`, “inactive”; under `O=C1CN(C(=O)c2ccccc2)c2ccccc2N1`, “inactive”. Take `c1ccc2c(-c3nc(-c4ccncc4)no3)cccc2c1`: the compound was called inactive.

Regarding `O=C(Nc1nnc(-c2ccco2)s1)c1ccccc1`, the outcome was inactive. Take `O=C(O)CSc1nnc(-c2ccc3c(c2)OCO3)o1`: the outcome was inactive. With `CN1CCN(Cc2cc(COCc3ccccc3)c3cccnc3c2O)CC1`, the compound was called inactive. For the compound `O=C(/C=C\Nc1cccc(F)c1)c1ccc2c(c1)OCO2`, the compound was called inactive. Take `Cc1sc2nc(CSc3nnc(Cc4cccs4)n3C3CCCCC3)[nH]c(=O)c2c1C`: the compound was called inactive. Turning to `COc1cc(-c2nc(-c3ccccn3)no2)cc(OC)c1OC`, the call was inactive. Under `CN(C)CCCN1c2ccccc2Sc2ccc(C(F)(F)F)cc21` stands “inactive”; under `O=c1cc(CO)oc(CN2CCN(c3ccccc3F)CC2)c1O`, “inactive”; under `CC(C)(O)c1cc(=O)sc2nc3ccccc3n12`, “inactive”. For the compound `CC(=O)c1c(C)[nH]c(C(=O)Nc2cc(C)ccc2C)c1C`, the compound was called inactive. For the compound `COC(=O)c1ccc(OC(=O)c2ccc(OC)c(OC)c2)c(OC)c1`, the result was inactive. Under `CN=Cc1c(NC)nc2c(C)cccn2c1=O` stands “inactive”.

Regarding `COc1ccc(N/C=C(\C#N)c2ccc(OCCCF)cc2)cc1`, the result was inactive. Under `O=C(Nc1ccc(NC(=O)C2CC2)nc1)c1ccco1` stands “inactive”. As for `Cc1ccc(C(=O)Nc2cc(Cl)ccc2N2CCCCC2)s1`, the result was inactive. As for `CCCCC(=O)Nc1ccc(C(=O)N2CCC(C(=O)OCC)CC2)cc1`, the entry is “inactive”. As for `Cc1ccsc1C(=O)OCC(=O)c1cc(C)n(CC2CCCO2)c1C` (stereo unspecified), the entry is “active”; as for `CCOC(=O)c1n[nH]c2ccccc12`, “inactive”; as for `COc1ccc(NC(=O)CSc2nnc(-c3cccnc3)o2)cc1`, “inactive”.

`COc1ccc(C(NC(N)=O)c2ccccc2)cc1` (stereo unspecified): the outcome was inactive.

As for `O=C(CNC(=O)C1CCCCC1)NCCCO`, the compound was called inactive. Consider `Cc1ccc(-c2nc(NC(=O)CSc3nnc(C)s3)ns2)cc1`, for which the compound was classed as inactive. In the case of `O=C(NCc1ccc2c(c1)OCO2)c1c[nH]c2ccc(S(=O)(=O)N3CCOCC3)cc2c1=O`, the outcome was inactive. Regarding `Cc1ccsc1C(=O)N1CC(=O)Nc2ccccc21`, the compound was called inactive.

Take `CC1=CC(C)(C)N(S(=O)(=O)c2ccc(F)cc2)c2ccccc21`: the call was inactive. Turning to `Cn1c(C(=O)N2CCN(Cc3ccccc3)CC2)cc2c(=O)n(C)c3ccccc3c21`, the call was inactive. Consider `Cc1nnc(NC2=NCCCCC2)o1`, for which the call was inactive. For the compound `Cc1ccc(NC2=NCCC2)cc1Cl`, the result was inactive.

For `Cc1csc2nc(CSc3nc4ccccc4o3)cn12`, the compound was classed as inactive. For `COc1ccc(NC(=O)/C(Cl)=C(/Cl)S(=O)Cc2ccc(C)cc2)cn1` (stereo unspecified), the outcome was active. Consider `O=C(c1cc(-c2cccs2)nc2ccccc12)N1CCN(S(=O)(=O)c2cccc(F)c2)CC1`, for which the result was inactive.

For the compound `CCOC(=O)c1sc(NC(=O)c2cncc(Br)c2)nc1C`, the outcome was inactive. As for `NC(=O)c1cc(Cl)cn(-c2ccccc2)c1=O`, the entry is “inactive”; as for `CCOC(=O)c1[nH]c(C)c(C(=O)N2CCc3ccccc32)c1C`, “active”. Under `COc1ccc(-c2c(C)n([O-])c3c([n+]2=O)CCCC3)cc1` stands “inactive”. For `COc1ccc2[nH]c3c(c2c1)CCn1c-3nc2ccccc2c1=O`, the compound was classed as active. Consider `O=C(CC1(O)C(=O)Nc2ccccc21)c1ccc(-n2cccc2)cc1` (stereo unspecified), for which the outcome was inactive. On to `CCC(C)C1C(C#N)=C(N)Oc2n[nH]c(-c3ccccc3)c21` (stereo unspecified), for which the outcome was inactive. Regarding `CCN(CC)c1ccc2cc(-c3nnc(-c4ccccc4)o3)c(=O)oc2c1`, the compound was classed as inactive.

Take `O=C(c1csc2c1CCCC2)N1CCN(c2ncccn2)CC1`: the result was inactive. On to `CSCC[C@H](NC(=O)OC(C)(C)C)c1nnc(SCC(N)=O)o1`, for which the compound was classed as inactive. Regarding `Cc1cc2oc(=O)cc(CN3CCC(C)CC3)c2cc1Cl`, the call was inactive. As to `Cc1cccc(OCC(=O)Nc2cccc(O)c2)c1`, the compound was called inactive. On to `COc1ccc(-c2nsc3c(N4CCCC4)ncnc23)cc1`, for which the result was active. Under `Cn1cnnc1SCC(=O)Nc1ccccc1` stands “inactive”; under `Cn1cccc1C(=O)OCc1csc(-c2ccccc2)n1`, “inactive”; under `Nc1nonc1/C(=N/O)N1CCN(CCO)CC1`, “inactive”. In the case of `CCCC(=O)Nc1ccc(-c2nc3cc(C)c(C)cc3o2)cc1`, the outcome was inactive.

As to `Cc1ccc(N=Cc2ccc(N(C)C)cc2)cc1`, the outcome was inactive. `O=C(/C=C/NNC(=O)c1ccccc1)c1ccccc1`: the compound was called inactive. `CCOC(=O)c1cnc(C(C)(C)C)[nH]c1=O`: the outcome was inactive. With `COc1ccc(NS(=O)(=O)c2cc(OC)ccc2NC(=O)c2cc(C)oc2C)cc1`, the compound was classed as active. As for `COc1ccc(NS(=O)(=O)c2ccc(N)c(C(=O)O)c2)cc1`, the compound was called inactive.

On to `O=C(OCc1csc(-c2ccccc2)n1)c1cccs1`, for which the result was inactive. For the compound `Cc1cc(NC(=O)c2cc(Cl)ccc2Cl)no1`, the outcome was inactive. Take `CCOc1ccccc1N1CC(C(=O)N2CCc3ccccc3C2)CC1=O` (stereo unspecified): the call was inactive. Turning to `CC(=O)N1c2ccccc2N(Cc2ccc(C)cc2C)C(=O)C1(C)C`, the call was active. As to `O=C(O)c1cccc(NC(=O)c2cccc(S(=O)(=O)N3CCCCC3)c2)c1`, the outcome was inactive. As to `Cc1cc(C)n(-c2ccc3cccc(NS(C)(=O)=O)c3n2)n1`, the compound was called inactive. Under `Cc1c(C(=O)OCc2ccccc2)[nH]c2c1C(=O)CC(c1ccco1)C2` (stereo unspecified) stands “active”. As to `C=CCNc1ncnc2c1cnn2-c1cccc(C)c1`, the compound was called inactive.

With `COCCn1nnnc1C(c1ccc(OC)cc1OC)N1CCN(c2ccccc2F)CC1` (stereo unspecified), the compound was called inactive.

The values are drawn from PubChem BioAssay AID618 (Sanford-Burnham Center for Chemical Genomics, 2007).
